Measured values as given in PubChem BioAssay (EPA / NIEHS).
Some structures have more than one record in an assay (separate samples or runs), and their calls can disagree. Activity calls are given as the source filed them. Rule for the calls: active = hit-call score of the fitted dose curve at least 0.9, where 1 is the maximum; inactive = score below 0.9.

Read-out: ATP-citrate lyase (ACLY), ACLY (gene 47)
Experiment: LTEA_HepaRG_ACLY: Life Technologies and Expression Analysis (LTEA) Assay for ATP-citrate lyase (ACLY) using HepaRG (AID 2283466)
Details: mRNA level, 48 h; actives raise or lower the signal
Protocol: LTEA_HepaRG is a cell based, multiplexed-readout assay that uses HepaRG, a human liver cell line, with measurements taken at 48 hours after chemical dosing on a 96-well plate.LTEA_HepaRG_ACLY is one of 102 assay component(s) measured in the LTEA HepaRG cell culture assay. It is a marker of Steatosis.Data from the assay component LTEA_HepaRG_ACLY was analyzed into 1 endpoint. This assay endpoint, LTEA_HepaRG_ACLY, was analyzed with bidirectional fitting relative to DMSO as the negative control and baseline of activity. Using a type of inducible reporter, measures of mRNA induction for gain or loss-of-signal activity can be used to understand regulation of transcription factor activity. To generalize the intended target to other relatable targets, this assay endpoint is annotated to the lyase intended target family, where the subfamily is steatosis.
A total of 1060 chemcials from the ToxCast library were tested in eight-point concentration-response experiments. Cell culture and cytotoxicity assays were conducted at Thermo Fisher Scientific's Custom Services facility (Madison, WI). A single lot of human HepaRG cells (Thermo Fisher Scientific, Frederick, MD) was used for the cell culture experiments. 96-well format collagen type I coated plates of human HepaRG cells were prepared using established methods. Briefly, cryopreserved HepaRG cells were thawed, plated at a density of approximately 100,000 cells/well in HepaRG Thaw, Plate, and General Purpose media (HPRG770, Thermo Fisher Scientific), and incubated for 48 hours. 0.5% DMSO was selected as vehicle control to balance the requisite need of DMSO in HepaRG cultures to maintain differentiation (for example, baseline metabolism, proportions of hepatocytes vs. cholangiocytes), while enabling further hepatic receptor pathway activation (for example, PXR and CAR) in response to chemical exposure. 48 hours after plating, the culture medium was replaced with HepaRG Serum-Free Incudtion Media. Cells were exposed to each test chemical in duplicate and maintained in CO2 incubators for another 48 hours. Chemical plates were thawed to room temperature and 200x concentrations of treatment groups were prepared. 8-point conentration-reponse curves were made with the highest exposure at 100 uM, followed by half-log dilutions, all in 0.5% DMSO. Each test plate contained variouse controls, induction positive controls (1mM phenobarbital), cytotoxicity positive controls ([…] aflatoxin B1), vehicle controls (0.5% DMSO), and total lysis controls (0.5% DMSO). Cell morphology images were taken using an Essen IncuCyte FLR automated microscope, with six 96-well plates imaged in about 24 minutes. Images were captured and exported and JPEG files. Spent culture media was transfered to black-well plates for the LDH assay, and remaining media was sorted at -80 C for later use. Cells were treated with RLT buffer and frozen until shipped for gene expression analysis. Total RNA was isolated from the cell suspension in 75 uL of Buffer RLT (Qiagen, Germantown, MD 20874) by Quintiles/Expression Analysis (Durham, NC) using a custom isolation procedure. Total RNA from each plate well was transferred to a preamplification plate. Fluidigm's 96.96 Dynamic ArrayTM (Fluidigm, Amsterdam, the Netherlands) technology was used for gene expression analyses by quantitative reverse transcription polymerase chain reaction (qRT-PCR, performed by Quintiles/Expression Analysis, Durham, NC)89. Standard TaqManTM Assays (Applied Biosystems/ThermoFisher Scientific, Foster City, CA) were used to assess the expression of 93 genes selected based on their selectivity and sensitivity to important hepatic receptors known to be modulated by environmental chemicals; importance in human hepatocyte functionality; and hepatotoxicity. […]

Row | SMILES | outcome | AC50
1 | COC(=O)c1ccccc1C(=O)OC | inactive | 
2 | C=CC1(C)OC(=O)N(c2cc(Cl)cc(Cl)c2)C1=O (stereo not given) | inactive | 
3 | CCCN(CCC)c1c([N+](=O)[O-])cc(S(N)(=O)=O)cc1[N+](=O)[O-] | inactive | 94.3 µM (active)
4 | CCOP(=S)(OCC)SCn1c(=O)oc2cc(Cl)ccc21 | inactive | 
5 | CCCCNC(=O)n1c(NC(=O)OC)nc2ccccc21 | inactive | 
6 | COc1ccc(C(c2ccc(OC)cc2)C(Cl)(Cl)Cl)cc1 | inactive | 
7 | CC(Oc1ccc(Cl)cc1Cl)C(=O)O (stereo not given) |  | 50 µM (active)
8 | CCc1nn(C)c(C(=O)NCc2ccc(C(C)(C)C)cc2)c1Cl |  | 0.502 µM (active)
9 | CC(C)(C)c1ccc(CSc2cnn(C(C)(C)C)c(=O)c2Cl)cc1 |  | 1.72 µM (active)
10 | Cc1cc(Cl)ccc1OCC(=O)O | inactive | 
11 | CCOC(=O)C(Cl)Cc1cc(-n2nc(C)n(C(F)F)c2=O)c(F)cc1Cl (stereo not given) | inactive | 
12 | CCCCOC(=O)c1ccccc1C(=O)OCCCC | inactive | 
13 | Cc1c(F)c(F)c(COC(=O)C2C(/C=C(\Cl)C(F)(F)F)C2(C)C)c(F)c1F (stereo not given) | inactive | 
14 | COC(=O)C=C(C)OP(=O)(OC)OC | inactive | 
15 | N#Cc1cc(Br)c(O)c(Br)c1 |  | 23.5 µM (active)
16 | CCCC1COC(Cn2cncn2)(c2ccc(Cl)cc2Cl)O1 (stereo not given) |  | 11.9 µM (active)
17 | CN(C)C(=S)SSC(=S)N(C)C | inactive | 
18 | CCNc1nc(Cl)nc(NC(C)C)n1 | inactive | 
19 | CCCCC(CC)COC(=O)c1ccccc1C(=O)OCC(CC)CCCC (stereo not given) | inactive | 
20 | C=CCC1=C(C)C(OC(=O)C2C(C=C(C)C)C2(C)C)CC1=O (stereo not given) | inactive | 

Row | SMILES | outcome | AC50
21 | Fc1ccc(Oc2ccnc3cc(Cl)cc(Cl)c23)cc1 | inactive | 
22 | CNC(=S)S | inactive | 
23 | COP(=S)(OC)Oc1nc(Cl)c(Cl)cc1Cl | inactive | 
24 | CO/C=C(/C(=O)OC)c1ccccc1Oc1cc(Oc2ccccc2C#N)ncn1 | inactive | 
25 | O=C(O)COc1nc(Cl)c(Cl)cc1Cl | inactive | 
26 | C#CCOS(=O)OC1CCCCC1Oc1ccc(C(C)(C)C)cc1 (stereo not given) |  | 35 µM (active)
27 | COC(=O)C(C)Oc1ccc(Oc2ccc(Cl)cc2Cl)cc1 (stereo not given) | inactive | 
28 | CCON=C(CC)C1=C(O)CC(c2c(C)cc(C)cc2C)CC1=O (stereo not given) | inactive | 
29 | CON(C)C(=O)Nc1ccc(Cl)c(Cl)c1 | inactive | 
30 | O=C(O)c1nc(Cl)ccc1Cl | inactive | 
31 | CC1=C(C(=O)Nc2ccccc2)SCCO1 | inactive | 
32 | CNC(=O)ON=CC(C)(C)SC | inactive | 
33 | O=C(Nc1ccccc1)Nc1ccnc(Cl)c1 |  | 80.4 µM (active)
34 | N#CC(CCc1ccc(Cl)cc1)(Cn1cncn1)c1ccccc1 (stereo not given) |  | 12.9 µM (active)
35 | CC1COC(Cn2cncn2)(c2ccc(Oc3ccc(Cl)cc3)cc2Cl)O1 (stereo not given) |  | 86.7 µM (active)
36 | Cc1ccc(-c2c(Cl)nc(C#N)n2S(=O)(=O)N(C)C)cc1 |  | 50 µM (active)
37 | CCCCNC(=O)OCC#CI | inactive | 
38 | CCOC(=O)CC(SP(=S)(OC)OC)C(=O)OCC (stereo not given) | inactive | 
39 | COC(=O)N(OC)c1ccccc1COc1ccn(-c2ccc(Cl)cc2)n1 | inactive | 
